Targets with a hit are over-represented here; the source holds about 8,800 in all. About 0.5% of all pairs of compound and target were hits.
How the values were obtained:
Assay in all cases: log2 fold change, soluble protein after heating vs DMSO (PISA); higher = thermal stabilisation; K562 lysate, 10 uM; active = over 0.2 and 3.5 SD of the protein, either way, in both replicates (recomputed)
ibrutinib = compound: C=CC(=O)N1CCC[C@@H](n2nc(-c3ccc(Oc4ccccc4)cc3)c3c(N)ncnc32)C1 [ibrutinib]
Outline: (§1)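 K562 pellets were dounce-homogenised in PBS pH 7.4 with 1 mM MgCl2, and the crude extract at 1 mg/mL protein was treated with 10 μM compound for 30 min. Aliquots were heated for 3 min across 48°C-58°C, pooled, and brought to 0.5% NP-40 at 4°C; soluble protein was the supernatant after 21,000xg for 90 min. Soluble protein was quantified by TMTpro 16plex LC-MS/MS with channel sums equalised, and reported as log2 fold change in thermal stability against DMSO controls, with values from duplicates.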

[1] = compound: CC(=O)c1cnc2ccc(-c3cc(Cl)c(O)c(Cl)c3)nc2c1N[C@H]1CC[C@H](CN(C)C)CC1
Outline: as §1

ralimetinib = compound: CC(C)(C)Cn1c(N)nc2ccc(-c3[nH]c(C(C)(C)C)nc3-c3ccc(F)cc3)nc21 [ralimetinib]
Outline: as §1

[2] = compound: CC(C)(O)CC(=O)NCCn1ccc2ncnc(Nc3ccc(Oc4cccc(C(F)(F)F)c4)c(Cl)c3)c21
Outline: as §1

[3] = compound: CC(C)C1=C2N=C(C=C(N2N=C1)NCC3=CC=CC=C3)NCCCCCCN
Outline: as §1

[4] = compound: CC1=C(C(CC(=O)N1)C2=CC=C(C=C2)C(F)(F)F)C(=O)NC3=C(C=C4C(=C3)C=NN4)F
Outline: as §1

[5] = compound: CC1=C(C2=C(C=C1)C(=O)C3=CC=CC=C3N2CCCN)C
Outline: as §1

[6] = compound: CC1=C(C=C(C=C1)NC(=O)C2=CC(=CC=C2)C(C)(C)C#N)NC3=CC4=C(C=C3)N=CN(C4=O)C
Outline: as §1

[7] = compound: CC1=C(C=C(C=C1)NC(=O)C2=CC(=CC=C2)N(C)C)NC(=O)C3=CC=C(C=C3)O
Outline: as §1

[8] = compound: CC1=CC=C(C=C1)SC2=C3C=C(SC3=CN=C2)C(=O)N
Outline: as §1

vemurafenib = compound: CCCS(=O)(=O)Nc1ccc(F)c(C(=O)c2c[nH]c3ncc(-c4ccc(Cl)cc4)cc23)c1F [vemurafenib]
Outline: as §1

[9] = compound: CCCS(=O)(=O)Nc1ccc(F)c(C(=O)c2c[nH]c3ncc(Cl)cc23)c1F
Outline: as §1

barasertib = compound: CCN(CCCOc1ccc2c(Nc3cc(CC(=O)Nc4cccc(F)c4)[nH]n3)ncnc2c1)CCOP(=O)(O)O [barasertib]
Outline: as §1

[10] = compound: CC[C@@H]1C(=O)N(C)c2cnc(Nc3ccc(C(=O)NC4CCN(C)CC4)cc3OC)nc2N1C1CCCC1
Outline: as §1

volasertib = compound: CC[C@@H]1C(=O)N(C)c2cnc(Nc3ccc(C(=O)N[C@H]4CC[C@H](N5CCN(CC6CC6)CC5)CC4)cc3OC)nc2N1C(C)C [volasertib]
Outline: as §1

[11] = compound: CCn1c(C(=O)N(C2CC2)C2CC2)cc2c3c(ncn3C)c(Nc3cc(C)n(C)n3)nc21
Outline: as §1

[12] = compound: CCn1cc(-c2ccnc3[nH]c(-c4cccc(CN(C)C)c4)cc23)c(-c2ccc(NC(=O)N(C)C)cc2)n1
Outline: as §1

[13] = compound: CN1CCC(CNc2ccc3ncc(-c4cccc(OC(F)(F)F)c4)n3n2)CC1
Outline: as §1

saracatinib = compound: CN1CCN(CCOc2cc(OC3CCOCC3)c3c(Nc4c(Cl)ccc5c4OCO5)ncnc3c2)CC1 [saracatinib]
Outline: as §1

sotrastaurin = compound: CN1CCN(c2nc(C3=C(c4c[nH]c5ccccc45)C(=O)NC3=O)c3ccccc3n2)CC1 [sotrastaurin]
Outline: as §1

Measured: log2 fold change

OSBPL3 isoform 2 (UniProt Q9H4L5)
inactive: ibrutinib 0.031 | [1] -0.007 | ralimetinib 0.019 | [2] 0.004 | [3] -0.033 | [4] 0.018 | [5] 0.02 | [6] 0.015 | [7] 0.057 | [8] -0.016 | vemurafenib 0.018 | [9] 0.01 | barasertib 0.005 | [10] -0.053 | volasertib -0.139 | [11] 0.025 | [12] -0.013 | [13] -0.068 | saracatinib 0.04 | sotrastaurin 0.018

NDUFS1 isoform 2 (UniProt P28331)
UniProt P28331, sequence (P28331 whole entry, looked up): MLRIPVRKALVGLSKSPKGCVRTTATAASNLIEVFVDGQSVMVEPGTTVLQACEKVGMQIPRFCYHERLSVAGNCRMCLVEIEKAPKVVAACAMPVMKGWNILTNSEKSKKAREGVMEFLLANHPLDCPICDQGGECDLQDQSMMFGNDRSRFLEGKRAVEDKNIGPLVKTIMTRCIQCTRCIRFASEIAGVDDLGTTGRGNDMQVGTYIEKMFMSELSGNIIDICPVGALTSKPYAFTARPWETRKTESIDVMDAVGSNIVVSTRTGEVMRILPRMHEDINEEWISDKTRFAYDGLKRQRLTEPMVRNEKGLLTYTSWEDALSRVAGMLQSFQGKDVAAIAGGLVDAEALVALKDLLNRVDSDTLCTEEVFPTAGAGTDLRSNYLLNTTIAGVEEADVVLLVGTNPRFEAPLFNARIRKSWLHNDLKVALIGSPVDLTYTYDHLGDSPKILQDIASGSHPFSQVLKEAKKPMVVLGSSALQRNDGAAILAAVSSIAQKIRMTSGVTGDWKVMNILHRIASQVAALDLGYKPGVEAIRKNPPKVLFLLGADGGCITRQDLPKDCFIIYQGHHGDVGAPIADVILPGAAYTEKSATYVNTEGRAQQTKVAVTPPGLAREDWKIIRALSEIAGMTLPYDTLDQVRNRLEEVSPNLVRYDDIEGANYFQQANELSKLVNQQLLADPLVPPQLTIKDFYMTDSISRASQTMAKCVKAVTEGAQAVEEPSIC
inactive: ibrutinib -0.022 | [1] -0.009 | ralimetinib 0.014 | [2] -0.049 | [3] -0.041 | [4] 0.01 | [5] 0.007 | [6] -0.045 | [7] 0.005 | [8] 0.005 | vemurafenib 0.041 | [9] 0.018 | barasertib 0.011 | [10] -0.032 | volasertib -0.001 | [11] 0.016 | [12] -0.006 | [13] -0.027 | saracatinib -0.004 | sotrastaurin 0.054

NLRP2 (UniProt Q9NX02)
UniProt Q9NX02, sequence (Q9NX02 whole entry, looked up): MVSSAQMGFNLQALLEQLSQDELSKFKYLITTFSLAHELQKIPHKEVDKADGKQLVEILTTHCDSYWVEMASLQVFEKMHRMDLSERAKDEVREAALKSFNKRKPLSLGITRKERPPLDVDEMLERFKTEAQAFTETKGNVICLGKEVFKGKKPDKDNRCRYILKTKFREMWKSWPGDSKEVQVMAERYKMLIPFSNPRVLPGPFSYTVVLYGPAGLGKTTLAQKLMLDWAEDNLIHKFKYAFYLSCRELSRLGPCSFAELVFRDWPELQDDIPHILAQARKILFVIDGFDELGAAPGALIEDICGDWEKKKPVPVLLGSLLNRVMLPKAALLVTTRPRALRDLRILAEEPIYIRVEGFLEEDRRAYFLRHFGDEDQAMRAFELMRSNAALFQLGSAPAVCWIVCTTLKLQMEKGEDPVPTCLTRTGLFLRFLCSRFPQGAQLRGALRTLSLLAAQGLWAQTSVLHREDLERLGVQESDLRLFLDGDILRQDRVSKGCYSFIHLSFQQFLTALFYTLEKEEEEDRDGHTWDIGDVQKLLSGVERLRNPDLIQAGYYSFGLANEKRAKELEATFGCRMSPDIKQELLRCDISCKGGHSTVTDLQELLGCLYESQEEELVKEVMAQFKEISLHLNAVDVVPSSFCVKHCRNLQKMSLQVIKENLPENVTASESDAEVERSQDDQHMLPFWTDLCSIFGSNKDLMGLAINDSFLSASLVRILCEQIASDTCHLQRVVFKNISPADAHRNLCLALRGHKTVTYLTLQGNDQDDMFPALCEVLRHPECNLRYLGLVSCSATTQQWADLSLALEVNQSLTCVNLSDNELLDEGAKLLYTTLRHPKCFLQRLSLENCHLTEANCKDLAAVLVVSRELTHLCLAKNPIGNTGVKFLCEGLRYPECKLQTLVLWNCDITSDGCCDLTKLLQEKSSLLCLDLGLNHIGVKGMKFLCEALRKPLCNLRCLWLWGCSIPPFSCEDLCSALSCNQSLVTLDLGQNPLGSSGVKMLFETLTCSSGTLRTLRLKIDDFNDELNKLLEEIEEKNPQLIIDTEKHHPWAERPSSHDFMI
inactive: ibrutinib -0.007 | [1] -0.007 | ralimetinib 0.036 | [2] 0.021 | [3] -0.008 | [4] 0.007 | [5] 0.009 | [6] 0.003 | [7] 0.021 | [8] 0.021 | vemurafenib -0.011 | [9] -0.003 | barasertib -0.04 | [10] -0.048 | volasertib -0.067 | [11] 0.041 | [12] 0.031 | [13] -0.05 | saracatinib -0.012 | sotrastaurin -0.017

PARG (UniProt Q86W56)
inactive: ibrutinib 0.013 | [1] 0.01 | ralimetinib 0.017 | [2] -0.011 | [3] -0.025 | [4] -0.017 | [5] -0.028 | [6] 0.021 | [7] 0.061 | [8] 0.005 | vemurafenib 0.028 | [9] 0.033 | barasertib 0.008 | [10] -0.027 | volasertib -0.018 | [11] -0.015 | [12] 0.065 | [13] -0.032 | saracatinib 0.006 | sotrastaurin 0.02

MTMR6 (UniProt Q9Y217)
inactive: ibrutinib 0.011 | [1] -0.02 | ralimetinib 0.041 | [2] 0.026 | [3] 0.043 | [4] -0.044 | [5] 0.006 | [6] 0.121 | [7] 0.011 | [8] -0.006 | vemurafenib 0.038 | [9] 0.012 | barasertib 0.018 | [10] 0.006 | volasertib -0.024 | [11] -0.055 | [12] 0.217 | [13] -0.08 | saracatinib 0.024 | sotrastaurin 0.087

OTC (UniProt P00480)
UniProt P00480, sequence (P00480 whole entry, looked up): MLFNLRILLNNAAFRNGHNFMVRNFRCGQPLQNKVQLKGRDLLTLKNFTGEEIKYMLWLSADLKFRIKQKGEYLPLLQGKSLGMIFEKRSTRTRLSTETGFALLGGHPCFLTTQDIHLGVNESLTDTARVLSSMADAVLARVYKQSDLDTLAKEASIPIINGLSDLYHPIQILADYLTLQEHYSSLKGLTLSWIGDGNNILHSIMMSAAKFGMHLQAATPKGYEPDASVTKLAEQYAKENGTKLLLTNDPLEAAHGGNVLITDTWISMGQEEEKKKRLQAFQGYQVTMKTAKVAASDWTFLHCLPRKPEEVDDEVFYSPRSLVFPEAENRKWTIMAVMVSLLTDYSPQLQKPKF
inactive: ibrutinib -0.089 | [1] 0.001 | ralimetinib 0.065 | [2] -0.18 | [3] 0.017 | [4] -0.055 | [5] 0.065 | [6] 0.156 | [7] -0.034 | [8] -0.004 | vemurafenib 0.072 | [9] -0.063 | barasertib 0.063 | [10] -0.246 | volasertib 0.018 | [11] -0.035 | [12] -1.43 | [13] 0.371 | saracatinib 0.012 | sotrastaurin 0.282

NFKBIE (UniProt O00221)
inactive: ibrutinib -0.018 | [1] 0.054 | ralimetinib -0.008 | [2] -0.059 | [3] -0.05 | [4] 0.015 | [5] -0.044 | [6] 0.027 | [7] 0.05 | [8] 0.018 | vemurafenib 0.046 | [9] 0.051 | barasertib 0.174 | [10] 0.081 | volasertib -0.106 | [11] -0.024 | [12] -0.07 | [13] -0.045 | saracatinib -0.123 | sotrastaurin -0.025

NF1 (UniProt P21359)
UniProt P21359, sequence (P21359 whole entry, looked up): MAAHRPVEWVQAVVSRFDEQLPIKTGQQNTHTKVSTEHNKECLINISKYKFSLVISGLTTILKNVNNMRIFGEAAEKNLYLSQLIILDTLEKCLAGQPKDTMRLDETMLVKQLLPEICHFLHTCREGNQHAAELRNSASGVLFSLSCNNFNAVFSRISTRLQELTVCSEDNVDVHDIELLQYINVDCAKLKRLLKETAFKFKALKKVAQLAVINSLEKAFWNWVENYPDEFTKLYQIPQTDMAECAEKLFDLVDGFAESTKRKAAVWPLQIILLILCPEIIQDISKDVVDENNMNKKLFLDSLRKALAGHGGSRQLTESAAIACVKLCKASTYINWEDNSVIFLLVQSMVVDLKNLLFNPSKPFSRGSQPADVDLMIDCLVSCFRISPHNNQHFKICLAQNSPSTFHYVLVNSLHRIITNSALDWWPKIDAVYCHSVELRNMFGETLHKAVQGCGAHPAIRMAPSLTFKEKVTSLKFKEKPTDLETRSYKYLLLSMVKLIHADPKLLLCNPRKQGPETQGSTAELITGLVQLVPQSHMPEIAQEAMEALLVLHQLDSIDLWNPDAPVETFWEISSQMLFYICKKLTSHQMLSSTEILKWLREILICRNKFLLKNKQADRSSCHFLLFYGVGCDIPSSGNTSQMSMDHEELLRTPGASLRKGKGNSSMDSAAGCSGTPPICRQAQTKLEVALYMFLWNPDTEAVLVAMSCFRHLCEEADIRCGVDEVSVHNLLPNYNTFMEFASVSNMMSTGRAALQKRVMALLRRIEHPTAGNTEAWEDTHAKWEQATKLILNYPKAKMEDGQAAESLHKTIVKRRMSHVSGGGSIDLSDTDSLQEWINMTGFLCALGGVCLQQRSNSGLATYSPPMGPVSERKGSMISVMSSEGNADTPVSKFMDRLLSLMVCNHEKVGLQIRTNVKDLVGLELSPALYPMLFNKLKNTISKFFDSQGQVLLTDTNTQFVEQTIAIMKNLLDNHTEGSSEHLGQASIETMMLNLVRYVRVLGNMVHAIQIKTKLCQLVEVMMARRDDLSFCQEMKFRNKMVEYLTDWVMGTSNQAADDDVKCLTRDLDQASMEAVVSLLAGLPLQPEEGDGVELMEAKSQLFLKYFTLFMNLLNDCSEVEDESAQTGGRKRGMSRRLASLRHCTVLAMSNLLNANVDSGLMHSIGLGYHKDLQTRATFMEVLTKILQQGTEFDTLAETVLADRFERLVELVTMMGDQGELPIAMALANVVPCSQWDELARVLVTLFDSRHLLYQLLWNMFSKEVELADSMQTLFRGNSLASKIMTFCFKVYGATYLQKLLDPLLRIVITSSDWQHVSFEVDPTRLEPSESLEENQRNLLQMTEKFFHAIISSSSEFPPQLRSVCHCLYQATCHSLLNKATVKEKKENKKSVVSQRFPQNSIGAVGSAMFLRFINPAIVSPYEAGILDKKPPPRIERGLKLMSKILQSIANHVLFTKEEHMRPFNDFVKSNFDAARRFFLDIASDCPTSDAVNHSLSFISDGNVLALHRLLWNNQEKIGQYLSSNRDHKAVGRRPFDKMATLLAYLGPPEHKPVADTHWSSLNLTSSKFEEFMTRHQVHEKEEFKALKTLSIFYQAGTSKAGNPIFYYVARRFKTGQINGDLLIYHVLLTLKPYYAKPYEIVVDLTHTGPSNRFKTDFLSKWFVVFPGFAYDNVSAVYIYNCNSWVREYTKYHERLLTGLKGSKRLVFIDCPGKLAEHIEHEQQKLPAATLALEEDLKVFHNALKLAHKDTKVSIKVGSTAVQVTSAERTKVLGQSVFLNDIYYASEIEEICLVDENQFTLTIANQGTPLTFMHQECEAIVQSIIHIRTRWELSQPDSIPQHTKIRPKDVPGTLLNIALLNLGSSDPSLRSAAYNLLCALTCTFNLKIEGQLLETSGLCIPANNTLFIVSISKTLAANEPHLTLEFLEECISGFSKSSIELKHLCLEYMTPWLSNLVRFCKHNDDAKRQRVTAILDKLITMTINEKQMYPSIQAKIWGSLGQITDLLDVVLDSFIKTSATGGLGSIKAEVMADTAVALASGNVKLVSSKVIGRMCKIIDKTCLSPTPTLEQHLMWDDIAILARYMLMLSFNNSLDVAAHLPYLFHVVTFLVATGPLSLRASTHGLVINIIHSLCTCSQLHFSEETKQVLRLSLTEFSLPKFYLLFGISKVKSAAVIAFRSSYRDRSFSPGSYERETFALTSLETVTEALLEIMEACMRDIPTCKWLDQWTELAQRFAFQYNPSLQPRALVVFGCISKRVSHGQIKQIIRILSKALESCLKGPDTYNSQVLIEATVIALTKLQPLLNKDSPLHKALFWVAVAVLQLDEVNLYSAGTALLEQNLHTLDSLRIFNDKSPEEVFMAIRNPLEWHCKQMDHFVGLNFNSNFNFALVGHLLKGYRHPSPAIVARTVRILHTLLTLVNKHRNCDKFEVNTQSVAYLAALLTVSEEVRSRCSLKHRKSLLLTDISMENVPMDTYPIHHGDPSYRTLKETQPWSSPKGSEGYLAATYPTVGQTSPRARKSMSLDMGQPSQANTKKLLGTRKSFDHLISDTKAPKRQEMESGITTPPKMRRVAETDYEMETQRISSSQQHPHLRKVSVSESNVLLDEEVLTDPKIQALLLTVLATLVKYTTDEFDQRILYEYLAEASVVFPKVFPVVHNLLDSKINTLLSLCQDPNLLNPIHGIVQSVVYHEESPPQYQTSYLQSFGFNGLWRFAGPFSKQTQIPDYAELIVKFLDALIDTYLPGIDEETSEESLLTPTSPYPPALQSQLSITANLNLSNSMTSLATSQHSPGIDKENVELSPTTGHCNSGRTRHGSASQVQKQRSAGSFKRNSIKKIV
inactive: ibrutinib 0.018 | [1] 0.02 | ralimetinib 0.07 | [2] -0.03 | [3] -0.009 | [4] 0.004 | [5] -0.02 | [6] 0.041 | [7] 0.007 | [8] -0.032 | vemurafenib 0.019 | [9] 0.024 | barasertib 0.029 | [10] -0.044 | volasertib -0.048 | [11] 0.031 | [12] -0.035 | [13] -0.041 | saracatinib 0.001 | sotrastaurin -0.029

Reference: the supplement of paper PMC10849652
